High-throughput results (PubChem BioAssay)
NPC1 promoter act – activators of NPC1 promoter | Huh7 NPC1 promoter luciferase reporter, 24 h | Potency, µM (top dose mostly 9.22 µM), inactives show at the top dose activation, usual class: activators | 320,000 compounds, 2.4% hits; also: % of control where 0% means no effect; nearly all actives have a fitted effect of over 60% in size
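Quantitative HTS used a cell-based reporter: Huh7 cells stably bearing the NPC1 promoter upstream of luciferase were treated with compounds for 24 h, and promoter activation was read as luminescence.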
SMN2 splice up – increases expression of the SMN2 splice variant; HEK293 SMN2-luciferase splicing reporter, luminescence, 30-36 h; Potency, µM (series often up to 46.1 µM), without a hit: at the highest dose activity change, positive = activation, most hits filed as activators; 210,000 compounds, 2.8% hits; also: % of control where 0% means no effect; nearly all actives have a fitted effect of over 55% in size
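HEK293 cells carry an SMN2 […]–luciferase reporter in which exon 7 inclusion puts luciferase in frame. Cells were plated 10-12 h before compound addition, then incubated 30-36 h at 37C. ONE-Glo luminescence was read; sodium butyrate at 4.5 mM final served as control.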
FLuc modulator – inhibits or activates purified firefly luciferase, miR-21 counter-screen. P08659. purified FLuc, Km substrates, luminescence inhibition. Potency, µM (top dose mostly 57.5 µM), without a hit: top-dose activity change, negative = inhibition, hits mostly inhibitors. 360,000 compounds, 6.9% hits;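 also: plate controls were vehicle for no effect and reference inhibitor for full effect; nearly all actives have a fitted effect of over 55% in size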
Target sequence (P08659 whole entry, looked up): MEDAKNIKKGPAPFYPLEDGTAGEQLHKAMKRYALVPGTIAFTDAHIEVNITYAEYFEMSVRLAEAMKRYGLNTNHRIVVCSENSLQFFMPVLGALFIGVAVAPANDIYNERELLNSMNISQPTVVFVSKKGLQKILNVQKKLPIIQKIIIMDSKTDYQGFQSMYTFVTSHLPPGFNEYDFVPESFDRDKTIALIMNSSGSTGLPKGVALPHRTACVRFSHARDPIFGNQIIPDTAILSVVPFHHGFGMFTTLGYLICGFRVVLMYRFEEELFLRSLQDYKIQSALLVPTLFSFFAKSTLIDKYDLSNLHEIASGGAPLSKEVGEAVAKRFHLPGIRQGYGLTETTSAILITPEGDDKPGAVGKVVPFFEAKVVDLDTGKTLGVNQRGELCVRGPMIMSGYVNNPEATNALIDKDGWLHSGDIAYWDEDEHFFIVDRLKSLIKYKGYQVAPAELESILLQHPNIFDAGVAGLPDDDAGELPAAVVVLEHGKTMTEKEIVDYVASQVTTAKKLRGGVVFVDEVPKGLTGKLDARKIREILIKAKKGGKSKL
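Purified P. pyralis luciferase, 10 nM final, with Km-level 10 uM D-luciferin and 10 uM ATP in 50 mM Tris acetate pH 7.5, 10 mM Mg acetate, 0.01% Tween-20, 0.05% BSA; 6-point qHTS titration about 60 µM downward; luminescence read.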
ELG1 genotox – induces genotoxicity in HEK293T cells with luciferase-tagged ELG1; HEK293T ELG1-luciferase reporter, luminescence, 16 h; Potency, µM (doses to about 46 µM), without a hit: at the top dose activity change, positive = activation, usual class: activators; 330,000 compounds, 1.3% hits; also: % of control where 0% means no effect; nearly all actives have a fitted effect of over 60% in size
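Genotoxic stress is detected as increased luminescence from luciferase-tagged ELG1 in HEK293T cells, measured with ONE-Glo after a 16 hr treatment at 37 °C.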
ELG1 repair inh – ELG1-dependent DNA repair inhibition; Potency, µM (doses to about 46.1 µM), for inactives: at the top dose activity change, negative = inhibition, hits mostly inhibitors; HEK293T ELG1-luciferase reporter, luminescence, 16 h; DNA damage induced by 5-fluorouridine; 330,000 compounds, 2.3% hits; also: % is scaled to controls: 0 for no effect and ±100 for the full control effect; nearly all actives have a fitted effect of over 55% in size
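Step one: seed 2,000 cells per well. Step two: pin-transfer compound or DMSO alongside 5-fluorouridine. Step three: incubate 16 hr, 37 °C, 5% CO2. Step four: add ONE-Glo, wait 30 min, read luminescence.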
Rab9 promoter act – activates the Rab9 promoter; Huh7 Rab9 promoter-luciferase reporter, luminescence, 24 h; Potency, µM (highest dose often 9.22 µM), without a hit: at the top dose activation, negative = inhibition, actives largely listed as activators; 320,000 compounds, 2.8% hits; AID 485297; also: % of control where 0% means no effect; nearly all actives have a fitted effect of over 60% in size
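Steps: seed 1500 Huh7 Rab9-luc cells per well, rest 2 h at 37 °C; add compound in DMSO; incubate 24 h; add luciferase reagent, 10 min ambient; read luminescence.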
ELG1 FLuc counter – luciferase inhibition in cell-free luciferin readout for ELG1 hits; 350 compounds, 3% hits; AID 624247; cell-free firefly luciferase luminescence counter-screen, ViewLux; Potency, µM (highest dose often 46.1 µM), inactives show top-dose activity change, negative = inhibition, usual class: inhibitors; shares compounds with ELG1 repair inh; also: % is scaled to controls: 0 for no effect and ±100 for the full control effect
ELG1 Luc conf – confirmation of human ELG1-dependent DNA repair inhibitors; Potency, µM (top dose mostly 46.1 µM), for inactives: top-dose activity change, negative = inhibition, actives largely listed as inhibitors; HEK293T ELG1-luciferase levels, luminescence; cells co-treated with 5-fluorouridine; 670 compounds, 68% hits; shares compounds with ELG1 repair inh; also: % is scaled to controls: 0 for no effect and ±100 for the full control effect; nearly all actives have a fitted effect of over 55% in size
ELG1 MMS Luc – inhibits ELG1-dependent repair under MMS stimulation in HEK293T cells. HEK293T luciferase-tagged ELG1 level, MMS stimulated. 670 compounds, 53% hits. Potency, µM (series often up to 46.1 µM), for the others: at the highest dose activity change, negative = inhibition, most hits filed as inhibitors. shares compounds with ELG1 repair inh. AID 624249; also: % is scaled to controls: 0 for no effect and ±100 for the full control effect; nearly all actives have a fitted effect of over 60% in size
ELG1 5-FU – confirmation of ELG1 repair inhibitors: viability with 5FU; shares compounds with ELG1 repair inh; cell viability with 5-FU, ELG1-dependent repair; Potency, µM (doses to about 46.1 µM), for inactives: at the top dose activity change, negative = viability loss, most hits filed as cytotoxic; 670 tested, under 10 active; AID 624250;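 also: ELG1-luc HEK293T cells cotreated with 5-fluorouridine at 10 µM final; viability measured 16 h after compound addition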
ELG1 MMS cell – confirmation of ELG1 repair inhibitors: viability with MMS; shares compounds with ELG1 repair inh; Cell viability with MMS, ELG1-dependent DNA repair; Potency, µM (series often up to 46.1 µM), for the others: at the top dose activity change, negative = viability loss, actives largely listed as cytotoxic; 670 compounds, 33% hits;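 also: ELG1-luc HEK293T cells co-treated with 10 µM MMS; viability read 16 h after compound addition; % is scaled to controls: 0 for no effect and ±100 for the full control effect; nearly all actives have a fitted effect of over 60% in size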
ELG1 unstim viab – unstimulated viability counter-screen for ELG1 repair hits; shares compounds with ELG1 repair inh; cell viability counter-screen, unstimulated, luminescence; Potency, µM (top dose mostly 45.9 µM), without a hit: top-dose activity change, negative = loss of viability, most hits filed as cytotoxic; 900 compounds, 8% hits; AID 624252;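 also: compound exposure lasted 16 hours before reading; % is scaled to controls: 0 for no effect and ±100 for the full control effect; nearly all actives have a fitted effect of over 55% in size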
FLuc biochem – firefly luciferase inhibition counter-screen. shares compounds with ELG1 repair inh. purified firefly luciferase, luminescence counter-screen. Potency, µM (titrated, usually from 57.5 µM), without a hit: at the highest dose activity, negative = inhibition, hits mostly inhibitors. 350 compounds, 10% hits. AID 624253; also: % is scaled to controls: 0 for no effect and ±100 for the full control effect
* = called active by the depositor; [ ] = dose if it differs, or a comment. Sampled rows, rich in hits. Any-hit rate of the full collection: about 9.2%. Calls follow the shape of the dose curve; as a rule, active = well fitted curve in the direction sought with a large enough effect; inconclusive = small, poorly fitted or top-dose-only effect, or another doubt; inactive = no such curve, though single readings can be large; an effect the other way counts as inactive or inconclusive. Potency is read from the fitted curve at half-maximal effect.

What do the screens show for `Cc1nn(-c2ccccc2)c(N2CCCC2)c1/C=N/NC(=O)c1cc(-c2cccnc2)nc2ccccc12`?
NPC1 promoter act: -3.0%; SMN2 splice up: -25.9%; FLuc modulator: 0.8%; ELG1 genotox: -8.8%; ELG1 repair inh: 4.61µM*; Rab9 promoter act: -10.4%; ELG1 Luc conf: 8.88µM*; ELG1 MMS Luc: 28.1µM*; ELG1 5-FU: 6.1%; ELG1 MMS cell: -11.5%; ELG1 unstim viab: inconclusive

What do the screens show for `COC(=O)c1ccc2c(c1)N(Cc1ccc(F)cc1)C(=O)c1ccccc1S2`?
FLuc modulator: -2.6%

How did Cc1cc(OCC(=O)Nc2ccncc2)cc(C)c1Cl do in these assays?
NPC1 promoter act: -6.9%; FLuc modulator: -1.0%; ELG1 genotox: 9.6%; ELG1 repair inh: 2.59µM*; Rab9 promoter act: 3.0%; ELG1 Luc conf: inconclusive; ELG1 MMS Luc: 2.5µM*; ELG1 5-FU: 3.6%; ELG1 MMS cell: 2.5µM*; ELG1 unstim viab: -12.5%

How did COc1ccc(-n2c(C)c(C(C)=O)c3cc(OC(C)=O)ccc32)cc1 do in these assays?
NPC1 promoter act: 6.0%; FLuc modulator: 2.9%; ELG1 genotox: -11.1%; ELG1 repair inh: 0.82µM*; Rab9 promoter act: 4.6%; ELG1 FLuc counter: -17.7%; ELG1 Luc conf: 0.629µM*; ELG1 MMS Luc: inconclusive; ELG1 5-FU: 15.1%; ELG1 MMS cell: 8.8%; ELG1 unstim viab: -7.6%; FLuc biochem: -1.6%

What do the screens show for `O=C(CSc1nnc(-c2ccncc2)n1-c1ccc(F)cc1)NNC(=O)c1cccc(O)c1`?
NPC1 promoter act: -0.2%; SMN2 splice up: 17.6%; FLuc modulator: 0.3%; ELG1 genotox: -2.4%; ELG1 repair inh: 4.6%; Rab9 promoter act: -6.7%

How did Cc1cc(C(F)(F)F)c2c(N)c(C(=O)Nc3c(Cl)cccc3Cl)sc2n1 do in these assays?
FLuc modulator: -0.8%

Results for COc1ccc(-c2nnc(SCc3c(C)noc3C)n2N)cc1OC ?
NPC1 promoter act: -4.5%; SMN2 splice up: 7.6%; FLuc modulator: -1.6%; ELG1 genotox: 3.5%; ELG1 repair inh: 7.6%; Rab9 promoter act: -5.5%

Results for CS(=O)(=O)N1CCCC(c2nc(-c3ccc(S(=O)(=O)NCc4ccccc4)cc3)no2)C1 (configuration not stated) ?
NPC1 promoter act: -12.6%; SMN2 splice up: -69.3%; FLuc modulator: 7.4%; ELG1 genotox: -11.6%; ELG1 repair inh: 3.66µM*; Rab9 promoter act: -18.2%; ELG1 Luc conf: 14.1µM*; ELG1 MMS Luc: 1.99µM*; ELG1 5-FU: -20.0%; ELG1 MMS cell: 1.99µM*; ELG1 unstim viab: 14.1µM*

Results for O=C(CCc1nnc2n(Cc3ccc(Cl)cc3)c(=O)c3ccccc3n12)N1CCN(c2ccccn2)CC1 ?
NPC1 promoter act: -5.3%; FLuc modulator: 2.2%; ELG1 genotox: 0.4%[9.26 µM]; ELG1 repair inh: 3.66µM*; Rab9 promoter act: -3.7%; ELG1 Luc conf: 6.28µM*; ELG1 MMS Luc: 22.3µM*; ELG1 5-FU: inconclusive; ELG1 MMS cell: inconclusive; ELG1 unstim viab: -10.3%

What do the screens show for `C=CCCc1ccc(C#N)c(SCc2c(C(=O)OCC)c3cc(OC(C)=O)c(Br)cc3n2C)n1`?
NPC1 promoter act: -32.4%; SMN2 splice up: 29.8%; FLuc modulator: 0.9%; ELG1 genotox: 1.2%; ELG1 repair inh: 2.31µM*; Rab9 promoter act: -29.6%; ELG1 FLuc counter: 9.6%; ELG1 Luc conf: inconclusive; ELG1 MMS Luc: 2.81µM*; ELG1 5-FU: 2.7%; ELG1 MMS cell: 3.97µM*; ELG1 unstim viab: inconclusive; FLuc biochem: 3.1%

What do the screens show for `C=CCOc1ccc(/C=C/C(=O)OCC(=O)N2CCN(C(C)=O)CC2)cc1`?
ELG1 genotox: 2.1%; ELG1 repair inh: 3.0%

What do the screens show for `Cc1ccc2c(c1)c1c(c(=O)n(Cc3ccccc3)c(=O)n1Cc1ccccc1F)n2C`?
FLuc modulator: -5.9%

How did O=C(O)C1CSC(c2coc3ccccc3c2=O)N1 (configuration not stated) do in these assays?
NPC1 promoter act: 0.8%; SMN2 splice up: 19.4%; FLuc modulator: 3.3%; ELG1 genotox: 1.2%; ELG1 repair inh: -1.4%; Rab9 promoter act: -8.9%

What do the screens show for `Cc1cccc(NC(=O)Cn2cc(C(=O)c3ccco3)c3ccccc32)c1C`?
SMN2 splice up: -23.5%; FLuc modulator: -8.7%
